From PubChem BioAssay (NCI)
About 79,000 compounds went through this panel and 15% of them were active in at least one assay; those are over-represented in the sample as a whole. Cut-off read from the data, not from the text of the source: active = growth inhibition above about 70%; inactive = the rest.

Legend:
[1] = NCI Yeast Anticancer Drug Screen. Data for the rad50 strain (AID 155);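 note: 0% = growth of vehicle-only cultures of the same strain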; details: S. cerevisiae rad50 strain growth inhibition; at 50.0 µM; stronger effect = higher value
Procedure, shortened: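 Yeast carrying a defined DNA repair defect were exposed to test compounds, and growth was compared with vehicle-treated controls to give percent inhibition.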

[2] = NCI Yeast Anticancer Drug Screen. Data for the mec2-1 strain (AID 157); details: S. cerevisiae mec2-1 strain, at 50.0 µM, stronger effect = higher value
Procedure, shortened: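 Test agents were screened against the mec2-1 yeast strain, with defined DNA repair or cell cycle alteration. Growth was scored as inhibition against vehicle-only controls.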

[3] = NCI Yeast Anticancer Drug Screen. Data for the sgs1 mgt1 strain (AID 161);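 note: 0% = growth of cultures given vehicle only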; details: S. cerevisiae sgs1 mgt1 strain, at 50.0 µM, stronger effect = higher value
Procedure, shortened: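 Read-out: growth inhibition vs vehicle controls. Cells: mutant yeast strain deficient in DNA damage repair.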

[4] = NCI Yeast Anticancer Drug Screen. Data for the cln2 rad14 strain (AID 165);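 note: 0% = growth equal to vehicle treated cultures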; details: S. cerevisiae cln2 rad14 strain, at 50.0 µM, stronger effect = higher value
Procedure, shortened: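 Growth of compound-exposed yeast (cln2 rad14 genotype) measured and expressed as inhibition relative to vehicle.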

[5] = NCI Yeast Anticancer Drug Screen. Data for the bub3 strain (AID 167); details: S. cerevisiae bub3 mutant strain, at 50.0 µM, stronger effect = higher value
Procedure, shortened: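 Compounds were applied to a genetically altered yeast strain carrying a cell-cycle control defect. Growth inhibition was scored against vehicle-treated controls.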

[6] = NCI Yeast Anticancer Drug Screen. Data for the mlh1 rad18 strain (AID 175); details: S. cerevisiae mlh1 rad18 strain growth inhibition; at 50.0 µM; stronger effect = higher value
Procedure, shortened: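 In this whole-cell yeast screen, a strain with altered DNA damage repair is challenged with compound, and its growth is measured against matched vehicle-treated controls.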

Measured: growth inhibition

NC1C(O)OCC(O)C1O (stereo not given)
inactive: [1] -0.35% | [2] 9.3% | [3] 10.2% | [4] 7.25% | [5] 19.4% | [6] 23.1%

C/C(=N/NC(N)=O)C1CCC(C)CC1 (stereo not given)
inactive: [1] 39% | [2] 31.8% | [3] 21.9% | [4] 12.3% | [5] 8.2% | [6] 31%

COC(=O)c1ccc(C(=O)OC)c2nc3cc(C)ccc3nc12
inactive: [1] -39.1% | [2] -2.3% | [3] -16.2% | [4] 10.1% | [5] 8.65% | [6] 14.4%

O=C1CC2CC1C1CCCC21 (stereo not given)
inactive: [1] -32.5% | [2] -18.5% | [3] -56% | [4] -10.2% | [5] -31.4% | [6] -40.7%

CS/C1=C(\c2ccc(C)cc2)N(c2ccccc2)C(=O)C(=O)N(c2ccccc2)/C(c2ccc(C)cc2)=C(/SC)SS1
inactive: [1] 12.2% | [2] -27.1% | [3] 2.9% | [4] 3% | [5] 8% | [6] 12.5%

CCc1cccc(CC)c1NC(=O)Nc1cc(Cl)ccc1C
inactive: [1] 1.8% | [2] 6.45% | [3] 5.4% | [4] -8.45% | [5] 30.1% | [6] 7.9%

COC(=O)C(C)(C)c1ccccc1C(C)(C)C(=O)OC
inactive: [1] -5.85% | [2] 6.05% | [3] -1.4% | [4] -7.95% | [5] 9.35% | [6] 3.9%

ClC1=C(Cl)C2(Cl)C3C(CC4C3C3(Cl)C(Cl)=C(Cl)C4(Cl)C3(Cl)Cl)C1(Cl)C2(Cl)Cl (stereo not given)
inactive: [1] -7.65% | [2] -7.4% | [3] -2.75% | [4] -32.1% | [5] 0.15% | [6] -9.9%

Nc1ncnc2c1ncn2C1OC(CO)C(NC(=O)C(N)CCC(=O)O)C1O (stereo not given)
inactive: [1] 1.75% | [2] -4.2% | [3] 21.6% | [4] -9.4% | [5] -0.9% | [6] -5.3%

O=c1oc2nc(-c3ccccc3)[nH]c(=O)c2c(O)c1Cc1ccccc1
inactive: [1] 6.35% | [2] 2.75% | [3] 1.55% | [4] 8.7% | [5] 27.6% | [6] 26.9%

O=C(c1ccccc1)c1ccc2[nH]ccc(=O)c2c1
inactive: [1] -4.7% | [2] 0.5% | [3] -3.7% | [4] -31.1% | [5] -7.85% | [6] 4.3%

O=C1c2cc([N+](=O)[O-])ccc2-c2c(S)cccc21
inactive: [1] 2.25% | [2] 5.25% | [3] -10.2% | [4] -4.7% | [5] 25.8% | [6] -16.3%

O=C(C[n+]1csc2ccccc21)c1ccc(I)cc1
inactive: [1] -15.3% | [2] -0.65% | [3] -9.15% | [4] -12.8% | [5] -4.8% | [6] 20.4%

CCCCC1(O)c2ccc3ccccc3c2C(O)(CCCC)c2cccc(-c3ccccc3)c21 (stereo not given)
inactive: [1] 24.1% | [2] -0.05% | [3] 10.2% | [4] -1.75% | [5] -3.15% | [6] 38.8%

CC1=NN(c2nc(N)nc(CO)n2)C(C)(C)C1
inactive: [1] 12.2% | [2] 5.75% | [3] 3.2% | [4] 5.55% | [5] 1% | [6] -72.5%

CC(C)=CCCC(=O)C(c1nc2n(c1O)C(=N)N=N2)c1nc2n(c1O)C(=N)N=N2 (stereo not given)
inactive: [1] 12.1% | [2] 7.65% | [3] 2.1% | [4] 7.9% | [5] 5.55% | [6] 20.6%

Clc1ccc2ncccc2c1
inactive: [1] 29.8% | [2] 18% | [3] 7.7% | [4] -24.1% | [5] 7.95% | [6] 17%

CCOC(=O)/C(=C/c1ccc(N(CCC#N)CCC#N)cc1C)NC(=O)/C=C/c1ccccc1
inactive: [1] -2.25% | [2] -5.85% | [3] -16.2% | [4] -20.6% | [5] -25.4% | [6] -9.65%

Cc1cc2cc3c(C)cc(=O)oc3c(C)c2o1
inactive: [1] -35.1% | [2] -37.1% | [3] -28.4% | [4] -8.35% | [5] -10.5% | [6] -17.6%

CCOc1cn(C2CC(O)C(CO)O2)c(=O)[nH]c1=O (stereo not given)
inactive: [1] -1.35% | [2] 7.75% | [3] -6.95% | [4] -10.9% | [5] -16.2% | [6] 23.6%

COc1c(C)c(C)c(Br)c(C)c1C
inactive: [1] 6.35% | [2] 7.65% | [3] 6.7% | [4] 15.6% | [5] 0.55% | [6] 12.2%

CCCO[C@@H]1[C@@H](OC(C)=O)[C@@H](OC(C)=O)C(C)(C)/C=C/[C@H](C)C(=O)[C@@]2(OC(C)=O)C[C@@](C)(OC(C)=O)[C@H](OC(C)=O)[C@@H]2[C@H]2OC(=O)CC[C@@]12OC(=O)c1ccccc1
inactive: [1] -14.7% | [2] -24.2% | [3] -56.5% | [4] -16.1% | [5] -48.8% | [6] -29.1%

Cc1ccc(Nc2ncnc3c2cnn3-c2ccccc2)cc1
inactive: [1] 9.7% | [2] 12.2% | [3] 43.5% | [4] -24.1% | [5] -2.35% | [6] 8.05%

O=C(Cc1ccc2cc3c(cc2c1)OCO3)NCCc1ccc2c(c1)OCO2
inactive: [1] 30.4% | [2] -8.4% | [3] 25.8% | [4] -11.2% | [5] -1.25% | [6] 8.8%

CC1OC(OC2C(OC(=O)[C@]34CCC(C)(C)C[C@H]3C3=CC[C@@H]5[C@@]6(C)CC[C@H](OC7OC(C(=O)O)C(O)C(OC8OCC(O)C(O)C8O)C7O)C(C)(C)[C@@H]6CC[C@@]5(C)[C@]3(C)CC4)OCC(O)C2O)C(O)C(OC2OCC(O)C(O)C2O)C1OC1OCC(O)C(OC2OCC(O)C(O)C2O)C1O (stereo not given in full)
inactive: [1] 17.1% | [2] 21.2% | [3] 19.6% | [4] 31.2% | [5] 38.4% | [6] 29.8%

COc1cc(COC(=O)Nc2ccccc2F)cc(OC)c1OC
inactive: [1] -4.9% | [2] -19.1% | [3] 7.25% | [4] 5.85% | [5] 19.6% | [6] -10%

COc1ccc(/C(C)=N/OC(=O)c2sc3ccccc3c2Cl)cc1CN1CCOCC1
inactive: [1] -17.9% | [2] -23.9% | [3] -25.4% | [4] -2.05% | [5] -28.9% | [6] -21.6%

CCC(=O)N(C)C1(C#N)CCCCC1
inactive: [1] 29.4% | [2] -42.9% | [3] 13% | [4] 0.1% | [5] 4.85% | [6] 24.2%

Cc1cccc(-c2nnc3s/c(=C\c4ccc5c(c4)OCO5)c(=O)n23)c1
inactive: [1] -20.1% | [2] -12.2% | [3] -1.45% | [4] 11.7% | [5] 4.35% | [6] 0.65%

Cc1cc(C)cc(C(=O)NCc2ccc[n+]([O-])c2)c1
inactive: [1] -10.3% | [2] -5.6% | [3] -6.35% | [4] -11.9% | [5] 0.4% | [6] 17.6%

OCC(O)C(O)C(O)CN=Cc1ccccc1O (stereo not given)
inactive: [1] -7.45% | [2] -2.25% | [3] 10.4% | [4] -7.8% | [5] -1.15% | [6] 12.3%

CCC1(CCC#N)CCC(N)=CC1=O (stereo not given)
inactive: [1] 21.9% | [2] 17.3% | [3] 7.9% | [4] -50% | [5] -6.2% | [6] -0.75%

CCN(CC)C(=O)C1(C)NS(=O)(=O)c2ccccc2C1=O (stereo not given)
inactive: [1] -7.05% | [2] 10.1% | [3] -4.15% | [4] -31.9% | [5] -10.8% | [6] -9.45%

CS/N=C(\c1ccccc1)N1CCOCC1
inactive: [1] -38.2% | [2] -5.7% | [3] -4.95% | [4] -21.1% | [5] 4.25% | [6] 5.2%

O=S1(=O)C(c2ccccc2)C(N2CCCCC2)C1C1CC2c3ccccc3C1c1ccccc12 (stereo not given)
inactive: [1] 19.5% | [2] 32.6% | [3] 2.9% | [4] -28% | [5] 28.9% | [6] 30.2%
